Experimental data reported in PubChem BioAssay AID492953 (The Scripps Research Institute Molecular Screening Center, 2010).
The whole screen tested about 340,000 compounds, of which about 4,200 (1.2%) were called active. The list comes from a sample in which actives are over-represented; it also holds similar structures and randomly drawn compounds. A number with no mark means an inactive call.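 The calls were made as follows: active = inhibition above the mean of all tested compounds plus 3 SD (cut at about 24% in these data); inactive = the rest.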

Molecular target: Platelet-activating factor acetylhydrolase IB subunit alpha2 (Homo sapiens) (UniProt P68402)
Sequence (P68402 whole entry, looked up): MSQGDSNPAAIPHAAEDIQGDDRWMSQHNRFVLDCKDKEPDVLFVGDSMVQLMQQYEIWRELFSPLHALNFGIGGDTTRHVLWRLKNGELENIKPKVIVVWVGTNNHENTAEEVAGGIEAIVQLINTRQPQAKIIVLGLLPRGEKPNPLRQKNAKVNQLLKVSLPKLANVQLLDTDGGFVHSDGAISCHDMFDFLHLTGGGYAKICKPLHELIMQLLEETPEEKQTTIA
Experiment: PAFAH1B2 enzyme inhibitors, primary screen, biochemical, fluorescence polarization, human (AID 492953);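 also: 0% = enzyme with DMSO and 100% = wells lacking PAFAH1B2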
Details: recombinant PAFAH1B2, FP-rhodamine activity probe, at 3.39 µM, stronger effect = higher value

| SMILES | inhibition |
| --- | --- |
| CC(C)C(=O)Nc1cccc(NC(=S)NC(=O)C(c2ccccc2)c2ccccc2)c1 | -2.74% |
| CCCCN(C(=O)/C=C/c1ccco1)c1c(N)n(CC(C)C)c(=O)[nH]c1=O | -1.15% |
| COC(=O)C1=C(N)Oc2c(oc(CO)cc2=O)C1c1c(F)cccc1Cl (stereo unspecified) | 0.05% |
| O=C(COc1ccc(Cl)cc1)NCCC1=CCCCC1 | 27.5% (active) |
| CN1CCN(C(=O)CCc2ncc(C(F)(F)F)cc2Cl)CC1 | -0.83% |
| CC(/C=C/c1ccccc1)=N\NC(=O)C1CC1(C)c1ccccc1 (stereo unspecified) | 6% |
| Cc1nnc(NC(=O)CSc2nc(C3CCCCC3)nc3ccccc23)s1 | 0.98% |
| COc1ccc(/C(C)=N/N2CCOCC2)c(O)c1 | 3.71% |
| Cc1ccc(S(=O)(=O)n2oc(=O)c(C3CCCCC3)c2N)cc1 | 30.4% (active) |
| CN(CC(=O)Nc1ccc(Cl)cc1)C(=O)CNC(=O)c1ccc2ccccc2c1 | 29% (active) |
| CC(=O)Oc1ccc2c(c1)C(=O)c1ccccc1C2=O | 7.25% |
| COCC1CCCN(Cc2cn[nH]c2-c2cc3ccccc3o2)C1 (stereo unspecified) | -0.69% |
| CCCCCCCCCCCC(=O)O | 30.2% (active) |
| Nc1nc(SC23CC4CC(CC(C4)C2)C3)ns1 | 25.4% (active) |
| Cc1ccc(NC(=S)NCc2ccccc2Cl)c(C)c1 | -2.26% |
| CC(C)CC(=O)Nc1nnc(S(=O)(=O)N(C)c2ccc(Cl)cc2)s1 | 26.6% (active) |
| CN(CC(=O)Nc1ccc(Cl)cc1)C(=O)c1ccc(COc2ccccc2)cc1 | 7.71% |
| NS(=O)(=O)c1ccc(CCNC(=O)c2ccc(Cl)cc2[N+](=O)[O-])cc1 | -2.98% |
| CC(=O)c1c(C)[nH]c(C(=O)Nc2cc(S(=O)(=O)N(C)C)ccc2C)c1C | 2.08% |
| CC(=O)Nc1ccc(S(=O)(=O)Oc2ccc(Br)cc2C(=S)N2CCOCC2)cc1 | 0.45% |
| CC(NC(=S)Nc1ccc(S(N)(=O)=O)cc1)c1ccc2c(c1)OCO2 (stereo unspecified) | 27.8% (active) |
| CC1=NN(/C(=N\c2nnc(C)s2)Nc2ccccc2)[C@H](c2ccc(C)cc2)S1 | 6.77% |

| SMILES | inhibition |
| --- | --- |
| O=C(Cn1cnc2ccccc21)Nc1ccccc1-c1ccccc1 | 5.45% |
| Cc1cc(=O)cc(C)n1-c1ccc(Cl)c(Cl)c1 | 4.86% |
| CCC(=O)N1CCC(C(N)=O)(N2CCCCC2)CC1 | -0.67% |
| O=C1/C(=C\c2ccc(O)cc2)CCC1CNc1ccc(Cl)cc1 (stereo unspecified) | -1.51% |
| COc1ccccc1-c1noc(CSc2nc(C)cc(=O)[nH]2)n1 | 1.01% |
| O=C(NC1=CC(=O)c2ccccc2C1=O)c1ccccc1 | 17% |
| CCn1c(SCC(=O)Nc2nc(C)cs2)nnc1C(C)NC(=O)c1ccccc1 (stereo unspecified) | 8.33% |
| COc1cccc(C=CC(=O)C=CC=Cc2ccccc2)c1 | -1.3% |
| Cc1ccc(O)c(CNc2nc3ccccc3[nH]2)c1 | 0.09% |
| CCC(C(=O)OCC(=O)Nc1ccccc1-c1ccccc1)c1ccccc1 (stereo unspecified) | 7.25% |
| CN(C)c1ccc(S(=O)(=O)NCC(=O)NCC2CCCCC2)cc1[N+](=O)[O-] | 8.33% |
| Oc1ccc(N=Nc2nccs2)c(O)c1 | 35.3% (active) |
| O=C(CCNS(=O)(=O)c1ccc(Br)cc1)NCC1CCCO1 (stereo unspecified) | 7.29% |
| COc1ccc(C2(CNC(=O)Cc3ccc(OC)c(OC)c3)CCCC2)cc1 | -0.19% |
| CC1=CC(=NNS(=O)(=O)c2ccc([N+](=O)[O-])cc2)CC(C)(C)C1 | 31.9% (active) |
| Cn1cnnc1SCC(=O)NNC(=O)COc1ccc(Br)cc1 | 8.93% |
| CCCCN(C(=O)CSCc1ccc(C)cc1)c1c(N)n(Cc2ccccc2)c(=O)[nH]c1=O | 8.05% |
| CN(Cc1cc2cc(F)ccc2[nH]1)Cc1nc(-c2cnccn2)no1 | 3.21% |
| CCC(C)N1C(=S)SC(C)(C)C1N(O)C(=O)NC1CCCCC1 (stereo unspecified) | 5.19% |
| CS(=O)(=O)Nc1ccccc1N=C(c1ccccc1)c1ccccc1 | 5.79% |
| CCC(CC)COC(=O)C1=C(C)NC(=O)NC1c1ccc([N+](=O)[O-])cc1 (stereo unspecified) | 28.2% (active) |
| CC1(c2ccccc2)CC(C)(C)N(C(=O)c2cc([N+](=O)[O-])cc([N+](=O)[O-])c2)c2ccccc21 (stereo unspecified) | -0.31% |

| SMILES | inhibition |
| --- | --- |
| Cc1ccc(C(=O)OCC(=O)NCc2ccc3c(c2)OCO3)s1 | -1.11% |
| O=C(OC12CC3CC(CC(C3)C1)C2)c1ccc(NCc2cc(O)ccc2O)cc1 | 3.5% |
| O=C(c1cc2c(s1)CCC2)N1CCN(c2ccccc2)CC1 | 1.7% |
| CC(=O)N1CCOc2ccc(S(=O)(=O)N3CCN(c4cccc(C(F)(F)F)c4)CC3)cc21 | 3.14% |
| NS(=O)(=O)c1ccc(N=Nc2c(O)[nH]c3ccc(Br)cc23)cc1 | 11.8% |
| N#Cc1c(-c2ccc(F)cc2)nc(-c2ccccc2)[nH]c1=O | 1.36% |
| NNC(=O)CSc1nnc(-c2ccccc2)n1-c1ccccc1 | 17.7% |
| CC12CCC(=O)N1C(C(=O)NCCN1C(=O)S/C(=C\c3ccccc3F)C1=O)CS2 (stereo unspecified) | -0.86% |
| O=C(Cc1ccccc1)Nc1cccc(NC(=O)c2ccccc2)c1 | 3.28% |
| Cc1ccc(S(=O)(=O)NCCNC(C)c2ccc(Br)cc2)cc1 (stereo unspecified) | 23% |
| COc1cc(C(=O)N2C(=O)c3cccc(N)c3C2=O)cc(OC)c1OC | 1.13% |
| CCn1c(CNC(=O)c2cc(OC)c(OC)c(OC)c2)cc2cc(C)ccc21 | 2.65% |
| COc1cccc(CNn2cn[nH]c2=S)c1OCc1ccccc1 | 0.39% |
| O=C(NC(=O)c1ccc(Cl)c(Cl)c1)OC1CCS(=O)(=O)C1 (stereo unspecified) | -3.52% |
| O=C(O)CCn1cc(/C=C/C(=O)c2ccc(Cl)cc2)c(-c2cccc(Br)c2)n1 | 51.4% (active) |
| C=CC[C@@H](CC(=O)N[C@H](CO)Cc1ccccc1)C(=O)N[C@H](C)COC(=O)[C@@H](CC=C)Cc1ccc(F)cc1 | 26.8% (active) |
| CCCC(O)(c1ccccc1)C(c1ccccc1)c1ccccn1 (stereo unspecified) | 0.64% |
| Cc1cccc(NS(=O)(=O)c2ccc([N+](=O)[O-])cc2)n1 | 1.97% |
| CCc1nn(CC(=O)N2CCN(c3cc(C)ccc3C)CC2)c(=O)c2cc3occc3n12 | 2.35% |
| Cc1cccc(NC(=O)Cc2ccc(Br)cc2)n1 | 8.34% |
| Cc1ccc2c(O)c(Cc3ccccc3)c(=O)[nH]c2n1 | 0.81% |
| CCOC(=O)c1ccccc1OC(=O)Oc1ccccc1C(=O)OCC | 4.58% |

| SMILES | inhibition |
| --- | --- |
| O=C(CSc1nc(C2CC2)nc2ccccc12)Nc1cccc(O)c1 | -0.49% |
| Cc1ccc(CCN2CC(C(=O)NCCc3ccccc3)CC2=O)cc1 (stereo unspecified) | 7.51% |
| Cc1ccc(S(=O)(=O)N2CCN(C(=O)CN3C(=O)NC(C)(c4ccc(Cl)cc4)C3=O)CC2)c(C)c1 (stereo unspecified) | 5.07% |
| O=C(O)CSc1nnc(-c2ccc3c(c2)OCO3)n1-c1ccccc1 | 0.01% |
| O=C1CN(C(=O)COC(=O)C2CC(=O)N(Cc3ccco3)C2)c2ccccc2N1 (stereo unspecified) | -0.96% |
| Cc1ccccc1/C=C\c1nc(O)c([N+](=O)[O-])c(=O)[nH]1 | 9.97% |
| CSc1ccc(S(=O)(=O)N2CCC(C(=O)NCCc3ccccc3)CC2)cc1 | 0.35% |
| COc1ccc(S(=O)(=O)NCCCc2ccccc2)cc1 | 13.7% |
| O=C(NCCc1ccc(Cl)cc1Cl)c1cc([N+](=O)[O-])c[nH]c1=O | 57% (active) |
| Nc1cc(OC(=O)c2ccccc2Br)nn1S(=O)(=O)c1ccccc1 | -1.3% |
| CCCC1NC(=S)NC(C)=C1C(C)=O (stereo unspecified) | -9.47% |
| C=CCO/N=C(\C)c1c(O)c(C)c(-c2ccccc2)n(-c2ccccc2)c1=O | 31.5% (active) |
| O=c1[nH]c(/C=C/c2cccc(Br)c2)nc2ccccc12 | 1.93% |
| CCc1ccc(S(=O)(=O)Nc2cc3c(cc2N2CCCCC2)n(C)c(=O)c(=O)n3C)cc1 | 28.5% (active) |
| CCCCN(CC)CCCNC(=O)c1ccc(CSc2nc3ccncc3[nH]2)cc1 | -2.43% |
| O=C(c1cccc(F)c1)N1CCC(O)(c2cccnc2)CC1 | 1.64% |
| CN(O)C(=S)c1ccccc1 | -1.16% |
| CC(C)C[C@H]1CN([C@@H](CC(C)C)CN2CCC[C@@H]2CN2C(=O)C(=O)NC[C@@H]2Cc2ccccc2)C(=O)C(=O)N1CCc1ccccc1 | 1.5% |
| Cc1ccc(OCCNC(=O)CCNS(=O)(=O)c2ccc(Br)cc2)cc1 | 24.2% (active) |
| Nc1ccn(C2CC(O)C(CO)O2)c(=O)n1 (stereo unspecified) | 4.72% |
